# Assay outcomes from PubChem BioAssay.
# A549 tox – Nrf2 qHTS screen for inhibitors: counterscreen for cytotoxicity | A549 ARE-Fluc cells, CellTiter-Fluor viability, 18-24 h | Potency, µM (top dose mostly 46 µM), usual class: inhibitors | 0.16% of 390,000 active
#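 A549 ARE-Fluc cells in 5% FBS OPTI-MEM, 5000 cells/well, rested 2 h then exposed to compounds in concentration-response for 18-24 h at 37 °C. Viability by CellTiter-Fluor fluorescence (Ex 405/Em 525) after 30 min; luciferase luminescence (BugLite, 15 min, RT) read afterwards.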
# IDH1 R132H inh – qHTS for Inhibitors of mutant isocitrate dehydrogenase 1 (IDH1): qHTS; Isocitrate dehydrogenase [NADP] cytoplasmic (Homo sapiens), O75874; IDH1-R132H enzyme, NADPH consumption, diaphorase/resazurin fluorescence; Potency, µM (doses to about 76.6 µM), actives largely listed as inhibitors; 0.093% of 390,000 active; AID 602179, 2012; also: nearly all actives have a fitted effect of over 65% in size
# Target sequence (O75874 whole entry R132H, stated change not applied): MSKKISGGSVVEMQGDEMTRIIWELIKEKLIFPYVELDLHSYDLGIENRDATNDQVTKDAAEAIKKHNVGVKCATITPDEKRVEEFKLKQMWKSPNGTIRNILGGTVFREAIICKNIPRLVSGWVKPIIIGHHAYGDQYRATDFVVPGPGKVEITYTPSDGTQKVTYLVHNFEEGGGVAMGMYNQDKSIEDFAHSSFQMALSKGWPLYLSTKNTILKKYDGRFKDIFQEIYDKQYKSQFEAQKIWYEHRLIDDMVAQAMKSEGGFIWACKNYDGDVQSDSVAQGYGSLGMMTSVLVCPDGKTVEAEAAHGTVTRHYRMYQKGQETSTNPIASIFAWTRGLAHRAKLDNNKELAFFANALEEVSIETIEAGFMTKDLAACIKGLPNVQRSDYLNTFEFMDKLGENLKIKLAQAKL
#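 IDH1-R132H (0.5 ug/mL) preincubated 30 min with compound, then NADPH (0.016 mM) and alpha-KG (2 mM) added; 80 min at RT, pH 7.5. Remaining NADPH coupled via diaphorase/resazurin to fluorescence (540/590 nm); concentration-response curves normalized to no-enzyme control.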
# Nrf2 block – Nrf2 qHTS screen for inhibitors | A549 ARE-Fluc reporter, luciferase luminescence, 18-24 h | 2.1% of 360,000 active | Potency, µM (titrated, usually from 46 µM), usual class: inhibitors; also: nearly all actives have a fitted effect of over 60% in size
#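 Quantitative HTS in A549 cells stably bearing an antioxidant response element-firefly luciferase construct. Inhibition of Nrf2-driven transcription was scored by luminescence after 18-24 h of compound exposure at 37 °C.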
# Anesthetic bind – qHTS Assay for Identification of Novel General Anesthetics | 0.074% of 350,000 active | Ferritin light chain (Equus caballus), P02791 | AID 485281, 2010 | Potency, µM (series often up to 77.5 µM), usual class: inhibitors | apoferritin/1-aminoanthracene competitive binding, fluorescence; also: nearly all actives have a fitted effect of over 20% in size
#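 Horse-spleen apoferritin (10 uM) in 50% saturated 1-aminoanthracene in PBS was incubated 10 min at room temperature with compound. Fluorescence (ex 380, em 535 nm) was normalized to free and bound 1-AMA, with concentration-response fitted by a four-parameter Hill equation.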
# Nrf2 activator – qHTS of Nrf2 Activators; AID 624171, 2012; 0.31% of 410,000 active; Potency, µM (doses to about 46.1 µM), hits mostly activators; AREc32 ARE-luciferase reporter (MCF7-derived line), luminescence, 24 h; also: nearly all actives have a fitted effect of over 65% in size
#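 Reporter line AREc32 (ARE-Fluc), seeded overnight in OPTI-MEM with 5% FBS; compound pin-transferred, 24 hr at 37 deg C, 5% CO2; luminescent read-out.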
# Giardia kill – Small Molecules that selectively kill Giardia lamblia: qHTS | Giardia lamblia trophozoite viability | activity change, % at 7.66 µM, hits read low | 0.15% of 340,000 active | AID 540267, 2011; in the data active = activity change below about -80%; inconclusive = between about -30% and that limit;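 also: parasites exposed to compound for two days anaerobically before the ATP read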
#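 Anaerobic 48 hrs incubation at 37 deg C of 100 trophozoites/well with test compounds; ATPLite 1-Step luminescence, 15-30 min RT, reports cellular ATP as viability.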
# A number is an active result; . = inactive; ? = inconclusive; / = not tested or not shown; ! = not active in a repeat; [ ] = dose if it differs, or a comment. An excerpt weighted towards active compounds, which were near 2.3% of everything screened. Unless noted, calls follow the shape of the dose curve; as a rule, active = well fitted curve in the direction sought with a large enough effect; inconclusive = small, poorly fitted or top-dose-only effect, or another doubt; inactive = no such curve, though single readings can be large; an effect the other way counts as inactive or inconclusive.
SMILES,A549 tox,IDH1 R132H inh,Nrf2 block,Anesthetic bind,Nrf2 activator,Giardia kill
CCc1ccc(NC(=O)Cn2c(=O)c3cccn3c3ccccc32)cc1,.,.,23µM!,.,.,.
CC(=O)c1sc(NC(=O)CCS(=O)(=O)c2ccc(C)cc2)nc1C,?,.,.,/,22.4µM,.
CCC(=O)N1CCN(c2ccc(NC(=O)c3cc4ccccc4o3)cc2Cl)CC1,?,.,?,.,.,.
COc1ccc(NS(=O)(=O)c2ccccc2)cc1NS(=O)(=O)c1ccccc1,.,/,.,/,/,/
CCCCCC(=O)O[C@@]1(C(C)=O)CCC2C3CCC4=CC(=O)CC[C@@]4(C)C3CC[C@]21C (stereo partly specified),/,/,/,.,/,/
O=C(c1ccccc1)c1ccc2nc(-c3ccco3)c(-c3ccco3)nc2c1,?,.,.,?,?,.
CCc1cccc(C)c1NC(=O)C1=C(C)C(=O)OC12CCC(C)CC2 (stereo unspecified),.,/,.,.,.,/
COc1ccc(-c2noc(CCC(=O)NCCc3cccc(C)c3)n2)cc1,.,.,23µM,.,.,.
O=C(N/N=C/c1ccc([N+](=O)[O-])o1)c1cc(-c2cccc(Br)c2)nc2ccccc12,?,.,12.6µM,.,?,-85.9
CN1CCN(c2ccccc2NC(=O)c2ccc([N+](=O)[O-])o2)CC1,.,.,.,.,.,-92
O=C(CCc1ccccc1)c1ccc2c(c1)OCCCO2,.,.,?,?,.,.
CCn1c2c(c(=N)c3ccccc31)CCC2,.,.,13µM,.,.,.
CCCN(CCC)S(=O)(=O)c1ccc(C(=O)N2CCCc3ccccc32)cc1,.,.,18.4µM,?,.,.
O=C(O)c1ccccc1SC1=NS(=O)(=O)c2ccccc21,.,/,.,/,/,/
CC(=O)Oc1ccc2c(=O)c(-c3ccccc3)coc2c1,.,.,?,.,.,?
COc1ccc2cc(CN(CCO)C(=O)c3ccc(Br)cc3)c(=O)[nH]c2c1,.,.,21µM,.,.,.
FC(F)(F)c1ccc2c(c1)NCC1CCCN21 (stereo unspecified),.,.,?,?,.,.
Cn1ncc2ccc(-c3ccc4ncnc(NCc5cccs5)c4c3)cc21,.,/,.,/,/,/
CC1CN(S(=O)(=O)c2ccc(C(=O)Nc3nc(-c4cc5ccccc5o4)cs3)cc2)CC(C)O1 (stereo unspecified),7.3µM,.,3.7µM,.,.,.
N#Cc1ccsc1NC(=O)CSc1ncnc2ccccc12,.,.,?,.,13µM,.
CC(=O)N1CCN(c2ccc(NS(=O)(=O)c3ccc4c(c3)CC(=O)N4)cc2)CC1,.,/,.,/,/,/
C[C@@H]1OC2C3=C(C(=O)[C@H]4O[C@@H]4[C@H]3O)[C@@H]1[C@H]1[C@H](C)OC=C3[C@H](O)[C@H]4O[C@H]4/C(=N\OCc4ccccc4)[C@@]321,/,/,/,.[15.3 µM],/,/
CC1CCCN(C(=O)c2ccc3c(=O)n(Cc4ccc5c(c4)OCO5)c(=S)[nH]c3c2)C1 (stereo unspecified),.,.,26µM,?,.,.
CCOc1ccc(NC(=O)NC(C)c2c(-n3cccc3)sc(C)c2C)cc1 (stereo unspecified),.,/,21µM,.,.,/
O=C(NCc1cccnc1)c1ccc(COc2ccccc2Br)o1,.,.,.,.,.,.
SMILES,A549 tox,IDH1 R132H inh,Nrf2 block,Anesthetic bind,Nrf2 activator,Giardia kill
CCCCCCC(=O)Nc1cc2nc3c(nc2cc1C)c(=O)n(C)c(=O)n3C,.,.,?,.,.,/
Cc1ccc(Nc2nc(N)c([N+](=O)[O-])c(N3CCCC(C)C3)n2)cc1C (stereo unspecified),.,.,?,?,.,.
CC(/C=N/NC(=O)c1nnn(-c2nonc2N)c1CN1CCCCC1)=C\c1ccccc1,?,.,5.17µM,.,.,.
O=C(CNC(=O)c1ccccc1Cl)OC(C(=O)Nc1cc(C(F)(F)F)ccc1Cl)c1ccccc1 (stereo unspecified),.,/,.,/,/,/
O=C(COc1ccccc1[N+](=O)[O-])N/N=C/c1ccccn1,.,.,.,.,11µM,.
Cc1ccccc1OCCCCn1c(CO)nc2ccccc21,.,.,23µM,.,.,.
